Screening data (PubChem)
Only some compounds are listed: those with a hit (about 11% of all), similar ones and a draw of the others.
FLuc inh-1: Firefly luciferase inhibition profiling of diverse chemical library using quantitative high-throughput screening | purified P. pyralis luciferase, luminescence, biochemical | Luciferin 4-monooxygenase (Photinus pyralis), P08659 | Potency, µM (doses to about 115 µM), usual class: inhibitors | hit rate 2.5% among 76,000; also: % is scaled to controls: 0 for no effect and ±100 for the full control effect; nearly all actives have a fitted effect of over 65% in size
Target sequence (P08659 whole entry, looked up): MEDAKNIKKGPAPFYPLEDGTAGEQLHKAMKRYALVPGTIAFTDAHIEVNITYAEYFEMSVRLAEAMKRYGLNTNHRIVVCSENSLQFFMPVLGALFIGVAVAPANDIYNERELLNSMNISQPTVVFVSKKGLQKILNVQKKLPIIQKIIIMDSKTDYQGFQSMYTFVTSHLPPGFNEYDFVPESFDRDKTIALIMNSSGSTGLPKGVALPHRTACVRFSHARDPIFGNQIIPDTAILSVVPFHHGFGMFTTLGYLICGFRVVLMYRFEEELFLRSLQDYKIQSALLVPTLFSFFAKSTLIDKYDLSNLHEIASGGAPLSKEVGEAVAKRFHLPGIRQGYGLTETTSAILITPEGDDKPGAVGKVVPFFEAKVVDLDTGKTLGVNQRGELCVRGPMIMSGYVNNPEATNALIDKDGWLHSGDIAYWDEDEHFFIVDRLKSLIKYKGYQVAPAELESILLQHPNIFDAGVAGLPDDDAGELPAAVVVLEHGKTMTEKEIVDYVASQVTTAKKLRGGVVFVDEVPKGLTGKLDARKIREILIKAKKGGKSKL
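Inhibitors were tested against purified firefly luciferase in a biochemical, low-substrate format (both substrates at 10uM) and luminescence measured with a CCD imager.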
hNpr1 antagonist: Natriuretic polypeptide receptor (hNpr1) antagonism - Primary qHTS. Atrial natriuretic peptide receptor 1 (Homo sapiens), P16066. HEK293 hNpr1 GloSensor cGMP, ANP-stimulated luminescence. hit rate 1.6% among 76,000. Potency, µM (doses to about 46.3 µM), for inactives: at the highest dose activity change, negative = inhibition, hits mostly inhibitors. AID 1347048, 2019; calls by dose curve; also: % is scaled to controls: 0 for no effect and ±100 for the full control effect; nearly all actives have a fitted effect of over 60% in size
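HEK293 cells stably expressing human Npr1 and cGMP GloSensor pGS-40F, loaded 2 h with 2% GloSensor reagent, given compound 30 min at room temperature. Luminescence read before and 20 min after 0.1 nM hNppA.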
HEK293 tox: Cytotoxic Profiling in HEK 293 Cell Line of Diverse Libraries Using Quantitative High-Throughput Screening; HEK 293 viability, ATP luminescence (CellTiter-Glo), 48-72 h; Potency, µM (highest dose often 115 µM), for inactives: at the top dose activity change, negative = cytotoxicity, most hits filed as inhibitors; hit rate 6.6% among 94,000; also: % is scaled to controls: 0 for no effect and ±100 for the full control effect; nearly all actives have a fitted effect of over 60% in size
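Read-out: CellTiter-Glo ATP luminescence. Cells: HEK 293, 250 cells/well. Exposure: 48 or 72 hr, 37 degree Celsius.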
3T3 cytotox: Cytotoxic Profiling in NIH 3T3 Cell Line of Diverse Libraries Using Quantitative High-Throughput Screening | NIH 3T3 viability, CellTiter-Glo ATP luminescence, 48-72 h | hit rate 4.3% among 94,000 | Potency, µM (top dose mostly 96.7 µM), inactives show at the top dose activity change, negative = cytotoxicity, actives largely listed as inhibitors; also: % is scaled to controls: 0 for no effect and ±100 for the full control effect; nearly all actives have a fitted effect of over 55% in size
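ATP-dependent luminescence (CellTiter-Glo) served as the viability signal for NIH 3T3 cells treated with compound for 48 or 72 hr at 37 °C.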
FLuc SDR no ATP: Firefly luciferase (FLuc-C-HiBiT) SDR gain of signal screen - without ATP | shares compounds with FLuc inh-1 | Purified FLuc-C-HiBiT, Nano-Glo HiBiT luminescence, no ATP | Potency, µM (top dose mostly 32.7 µM), inactives show at the highest dose activation (signal gain), usual class: activators | hit rate 7.8% among 1,300; also: nearly all actives have a fitted effect of over 55% in size
FLuc SDR ATP: Firefly luciferase (FLuc-C-HiBiT) SDR gain of signal screen - plus ATP; shares compounds with FLuc inh-1; purified FLuc-C-HiBiT + ATP, HiBiT complementation luminescence; Potency, µM (doses to about 32.7 µM), for the others: at the top dose activation (gain of signal), actives largely listed as activators; hit rate 8.7% among 1,300;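 also: signal reports ligand binding via conformational change of the enzyme rather than luciferase catalysis; % of control where 0% means no effect; nearly all actives have a fitted effect of over 55% in size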
FLuc inh-2: Firefly luciferase (FLuc-C-HiBiT) enzymatic inhibition screen - Functional assay; shares compounds with FLuc inh-1; purified FLuc-C-HiBiT enzyme, luciferin luminescence; Potency, µM (top dose mostly 32.7 µM), without a hit: at the highest dose activity change, negative = inhibition, usual class: inhibitors; hit rate 42% among 1,300; AID 1963320, 2024; also: % is scaled to controls: 0 for no effect and ±100 for the full control effect; nearly all actives have a fitted effect of over 70% in size
Starred values were filed as active, the others as inactive; [ ] = dose if it differs, or a comment. Unless noted, calls follow the shape of the dose curve; as a rule, active = well fitted curve in the direction sought with a large enough effect; inconclusive = small, poorly fitted or top-dose-only effect, or another doubt; inactive = no such curve, though single readings can be large; an effect the other way counts as inactive or inconclusive. Potency is read from the fitted curve at half-maximal effect.

What do the screens show for `COc1ccccc1C(=O)N1CCC(C(NC(=O)c2ccccc2C)C(=O)N2CCCC2)CC1` (stereo not drawn)?
FLuc inh-1: inactive; hNpr1 antagonist: 0.2%; HEK293 tox: -5.5%; 3T3 cytotox: inconclusive

Results for CCCNc1cc(N2CCC(CCC(=O)NCC)CC2)ncn1 ?
FLuc inh-1: inactive; hNpr1 antagonist: -14.0%; HEK293 tox: inactive; 3T3 cytotox: -7.4%

How did COc1cccc(Nc2cc3c(cn2)CN(C(C)=O)CCN3)c1 do in these assays?
FLuc inh-1: 1.78µM*; hNpr1 antagonist: -30.4%[70.6 µM]; HEK293 tox: inconclusive; 3T3 cytotox: inconclusive; FLuc SDR no ATP: inconclusive; FLuc SDR ATP: inconclusive; FLuc inh-2: 9.04µM*

What do the screens show for `COc1cccc(-c2nc(-c3cccc(C(=O)O)c3)no2)c1`?
FLuc SDR no ATP: 12.4µM*; FLuc SDR ATP: 0.007µM*; FLuc inh-2: 0.0039µM*

What do the screens show for `COc1ccc(-c2cc(N3CCCC(NC(=O)c4cccc5[nH]ccc45)C3)n[nH]2)cc1` (stereo not drawn)?
FLuc inh-1: 14.1µM*; hNpr1 antagonist: -25.5%; HEK293 tox: 44.7µM*; 3T3 cytotox: 35.5µM*; FLuc SDR no ATP: 14.5%; FLuc SDR ATP: 7.5%; FLuc inh-2: inconclusive

What do the screens show for `CCOC(=O)C1(Cc2cccc(OC)c2)CCCNC1` (stereo not drawn)?
FLuc inh-1: inactive; hNpr1 antagonist: 9.5%; HEK293 tox: inconclusive; 3T3 cytotox: -23.3%

Results for COc1ccc(Cn2c(C3CCN(C(=O)Cc4cccc(F)c4)CC3)n[nH]c2=O)cc1 ?
FLuc inh-1: inactive; hNpr1 antagonist: -1.3%; HEK293 tox: 0.6%; 3T3 cytotox: -3.0%

What do the screens show for `CC(C)(C)CC(=O)N1CCC(N2C(=O)C3(CCCCC3)C2c2ccncc2)CC1` (stereo not drawn)?
FLuc inh-1: inactive; hNpr1 antagonist: 5.8%; HEK293 tox: inactive; 3T3 cytotox: inactive

How did CC1=C[C@@H](CNC(=O)CCCC(=O)O)[C@H](C(C)C)C[C@H]1Cc1nc2c(C)cccc2[nH]1 do in these assays?
FLuc inh-1: inactive; hNpr1 antagonist: 4.3%[70.6 µM]; HEK293 tox: -17.4%[172 µM]; 3T3 cytotox: -26.8%[174 µM]

Results for O=C(Nc1cccnc1)c1nc2c(o1)CCN(Cc1nccs1)CC2 ?
FLuc SDR no ATP: 24.5%[49.3 µM]; FLuc SDR ATP: 16.8%[49.3 µM]; FLuc inh-2: inconclusive

How did CCc1nc2c(c(-c3ccc(OC)cc3)n1)CCN([S+](=O)([O-])c1ccc(N(C)C)cc1)CC2 do in these assays?
HEK293 tox: -27.0%; 3T3 cytotox: -10.3%

Results for O=C(O)C1(Oc2ccc3ccccc3c2)CCN(c2ncnc3nc[nH]c23)CC1 ?
FLuc inh-1: inactive; hNpr1 antagonist: 14.1%; HEK293 tox: -14.7%; 3T3 cytotox: -1.9%; FLuc SDR no ATP: 10.8%; FLuc SDR ATP: 11.9%; FLuc inh-2: -12.4%

Results for CCc1noc(-c2nc(-c3ccc4c(c3)OCO4)no2)n1 ?
FLuc inh-1: 10µM*; hNpr1 antagonist: -25.9%; HEK293 tox: inconclusive; 3T3 cytotox: -19.2%; FLuc SDR no ATP: 25.4%; FLuc SDR ATP: 19.4%; FLuc inh-2: inconclusive

How did O=C(C1CCCN([S+](=O)([O-])c2cccc(C(F)(F)F)c2)C1)N1CCC(N2CCCC2=O)CC1 (stereo not drawn) do in these assays?
HEK293 tox: -28.5%; 3T3 cytotox: -27.4%

Results for COc1ccc(Nc2ccnc(N3CCC(N[S+](C)(=O)[O-])CC3)n2)cc1 ?
HEK293 tox: inconclusive; 3T3 cytotox: -27.0%

Results for COc1ccc(NC(=O)c2cccc3c2CCN3C(=O)c2ccc(F)cc2)cc1OC ?
FLuc inh-1: inconclusive; hNpr1 antagonist: -30.0%; HEK293 tox: -1.8%; 3T3 cytotox: 2.0%

Results for COc1cccc(C(=O)N2CCCC3(C2)NC(=O)N(Cc2ccc(C)cc2)C3=O)c1 (stereo not drawn) ?
FLuc inh-1: inactive; hNpr1 antagonist: -1.1%; HEK293 tox: -26.9%; 3T3 cytotox: -17.9%

How did O=C1Nc2ccc(C(=O)c3ccco3)cc2/C1=C/c1cc(Cl)c(O)c(Cl)c1 do in these assays?
FLuc SDR no ATP: 6.2%; FLuc SDR ATP: 4.1%; FLuc inh-2: 11.1µM*

Results for Cn1c(=O)c2ccnn2c2ccc(C(=O)Nc3ccc4c(c3)OCCO4)cc21 ?
FLuc inh-1: 10µM*; hNpr1 antagonist: -27.3%; HEK293 tox: 35.5µM*; 3T3 cytotox: -18.9%; FLuc SDR no ATP: 26.0%; FLuc SDR ATP: 19.8%; FLuc inh-2: 9.89µM*

How did COc1cccc(CCC2CCCN(C(=O)c3ccsc3)C2)c1 (stereo not drawn) do in these assays?
FLuc inh-1: inactive; hNpr1 antagonist: 1.2%; HEK293 tox: inconclusive; 3T3 cytotox: inconclusive

How did COc1ccc(Nc2nc(-c3ccccc3F)no2)cc1OC do in these assays?
FLuc inh-1: 2.24µM*; hNpr1 antagonist: inconclusive; HEK293 tox: inconclusive; 3T3 cytotox: inconclusive; FLuc SDR no ATP: 30.0%; FLuc SDR ATP: inconclusive; FLuc inh-2: 3.51µM*

Results for Cc1ccn2c(Nc3ccc(C(C)C)cc3)c(-c3cccs3)nc2c1 ?
FLuc SDR no ATP: 17.1%; FLuc SDR ATP: 14.7%; FLuc inh-2: inconclusive

Results for CC(C)c1nc2c(c(-c3ccc(O)cc3)n1)CN(Cc1ccccc1)CC2 ?
FLuc inh-1: inactive; hNpr1 antagonist: 2.0%; HEK293 tox: inconclusive; 3T3 cytotox: -26.5%; FLuc SDR no ATP: 11.0%; FLuc SDR ATP: 6.8%; FLuc inh-2: -4.7%

What do the screens show for `CSc1ccc(-c2cccc(CN3CCC(NC(=O)C4CC4)CC3)c2)cc1`?
HEK293 tox: -23.6%; 3T3 cytotox: -28.3%

Results for O=C(Nc1cccnc1)c1nc2c(o1)CCN(Cc1ccc(O)cc1)CC2 ?
FLuc SDR no ATP: 22.8%[49.3 µM]; FLuc SDR ATP: 16.2%[49.3 µM]; FLuc inh-2: inconclusive

How did COc1ccccc1OC(C)C(=O)Nc1cccc(-c2nc3ccccc3s2)c1 (stereo not drawn) do in these assays?
FLuc SDR no ATP: 9.8%; FLuc SDR ATP: 7.3%; FLuc inh-2: inconclusive

How did CN1CCN(c2ccc(-c3cc4c(ccn4C)c(C(=O)NCCc4ccccn4)n3)cc2)CC1 do in these assays?
FLuc inh-1: 0.794µM*; hNpr1 antagonist: -12.1%; HEK293 tox: 35.5µM*; 3T3 cytotox: 20µM*; FLuc SDR no ATP: inconclusive; FLuc SDR ATP: inconclusive; FLuc inh-2: 2.79µM*
